Bioassay records deposited in PubChem BioAssay by several laboratories.
Sampled rows, rich in hits. Any-hit rate of the full collection: about 12%.
ROMK mod – human ROMK K+ channel modulation, primary screen; P48048; Tet-inducible ROMK, thallium flux fluorescence; actives lie on both sides; B-score at 10 µM; 2% of 130,000 active; AID 1918;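 active means signal ratio slope over the read window, or its plate-corrected B-score, at least 3 SD from the plate mean, either direction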;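 further: B-score of the F/F0 ratio slope over 7 to 12 s after thallium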
Cl transport mod – modulates chloride dependent transport by human KCC2; 2.2% of 190,000 active; Q9H2X9; B-score of Tl+ flux slope (higher = more flux/activation; lower = inhibition) at 10 µM; KCC2 cells, thallium flux FluoZin-2 fluorescence;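 active means thallium flux slope and its plate-corrected score both differing from the plate sample mean at a set confidence after two filtering rounds, in either direction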;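 further: slope of fluorescence scaled to starting intensity during 10 to 20 s after thallium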
Target sequence (Q9H2X9 whole entry, looked up): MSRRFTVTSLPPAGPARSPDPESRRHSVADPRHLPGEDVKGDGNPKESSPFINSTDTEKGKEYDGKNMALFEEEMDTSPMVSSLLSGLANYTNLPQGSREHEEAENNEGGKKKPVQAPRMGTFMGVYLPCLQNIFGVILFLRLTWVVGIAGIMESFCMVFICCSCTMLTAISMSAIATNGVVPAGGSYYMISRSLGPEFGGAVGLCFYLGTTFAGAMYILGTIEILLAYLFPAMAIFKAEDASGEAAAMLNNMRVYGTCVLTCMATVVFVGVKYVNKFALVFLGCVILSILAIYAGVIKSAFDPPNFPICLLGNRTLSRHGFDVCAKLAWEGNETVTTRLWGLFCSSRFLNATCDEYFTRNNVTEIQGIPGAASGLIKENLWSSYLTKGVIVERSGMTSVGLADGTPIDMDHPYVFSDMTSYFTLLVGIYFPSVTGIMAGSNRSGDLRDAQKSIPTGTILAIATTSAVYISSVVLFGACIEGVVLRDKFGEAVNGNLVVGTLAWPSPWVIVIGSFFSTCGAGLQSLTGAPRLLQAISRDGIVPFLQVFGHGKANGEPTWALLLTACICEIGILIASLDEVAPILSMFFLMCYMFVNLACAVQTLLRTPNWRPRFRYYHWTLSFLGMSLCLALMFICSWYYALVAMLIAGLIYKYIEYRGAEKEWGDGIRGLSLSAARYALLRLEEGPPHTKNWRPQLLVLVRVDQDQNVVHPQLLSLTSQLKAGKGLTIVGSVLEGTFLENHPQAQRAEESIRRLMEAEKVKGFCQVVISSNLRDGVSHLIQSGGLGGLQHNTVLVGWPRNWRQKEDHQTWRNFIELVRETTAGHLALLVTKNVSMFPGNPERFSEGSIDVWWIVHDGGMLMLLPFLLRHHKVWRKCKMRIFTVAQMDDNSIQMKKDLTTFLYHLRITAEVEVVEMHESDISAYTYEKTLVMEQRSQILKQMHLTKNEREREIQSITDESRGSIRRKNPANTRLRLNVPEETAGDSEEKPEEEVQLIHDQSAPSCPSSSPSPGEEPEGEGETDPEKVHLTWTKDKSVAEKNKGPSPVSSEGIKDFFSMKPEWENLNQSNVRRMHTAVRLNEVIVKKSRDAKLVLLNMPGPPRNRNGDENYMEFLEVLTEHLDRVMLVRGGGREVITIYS
m-calpain inh – inhibitors of pig calpain II. 0.37% of 220,000 active. inhibition, % at 16 µM. purified calpain II, fluorogenic peptide substrate, 30 min;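 active means inhibition above about 50%, limit read from the data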
WT yeast gro inh – growth inhibition of WT yeast, mitochondrial fusion screen | mitochondrial fusion phenotypic screen, WT strain | inhibition, % at 10 µM | 2.1% of 190,000 active | AID 1362; in the data active means inhibition above about 58%; tested in S. cerevisiae
Lmaj promast – inhibitors of Leishmania major promastigote growth. Leishmania major promastigotes, resazurin fluorescence viability. inhibition, % at 10 µM. 9% of 200,000 active; in the data active means inhibition above about 50%;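 further: promastigotes grown with compound for 44 hours at 28 °C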
An asterisk follows results filed as active; i = inactive; x = not tested or not shown.

SMILES | ROMK mod | Cl transport mod | m-calpain inh | WT yeast gro inh | Lmaj promast
Cc1ccc(C(=O)N2CCc3ccccc32)o1 | -0.514 | -2.11 | 3.7 | 6.6 | 6.7
Cc1ccc(S(=O)(=O)NCCC(c2ccc(F)cc2)c2ccco2)cc1 (stereo not drawn) | 0.242 | 1.99 | 23.3 | 36.5 | 56.3*
O=C1C2CCCN2C(c2ccccc2F)N1c1ccc(F)cc1 (stereo not drawn) | x | x | -14.7 | -4.4 | -6.8
N#C/C(=C\c1c(N(Cc2ccccc2)Cc2ccccc2)nc2ccccn2c1=O)C(N)=O | x | -0.386 | 4.2 | -6.2 | 33.6
CCOC(=O)c1c(-c2ccc(OC)cc2)csc1NC(=O)C1CCCO1 (stereo not drawn) | -1.27 | -0.707 | -16.7 | 19.1 | 52.3*
CC(C)c1ccccc1NC(=O)COC(=O)c1c2c(nc3ccccc13)CCN(Cc1ccccc1)C2 | x | -1.19 | 6.8 | 21.2 | 46.2
CCCc1cc2c(=O)c(-c3ccc4c(c3)OCCO4)c(C)oc2cc1OS(C)(=O)=O | x | x | 13.3 | -6.7 | 99.2*
CCc1cccc(C)c1NC(=O)CSc1nc(-c2ccccc2F)nc2nc[nH]c12 | -2 | 0.413 | -2.1 | -4.1 | 62.0*
COc1ccccc1NS(=O)(=O)c1cc(NC(=O)CC(C)(C)C)ccc1N1CCOCC1 | 1.05 | -1.94 | 30.1 | 8.5 | 98.3*
CC1=C(C(=O)OCC2CCCO2)C(c2ccc(C)o2)C2=C(CC(c3ccc(F)cc3)CC2=O)N1 (stereo not drawn) | x | -0.866 | 13.9 | -7.5 | 3.6
CC(C)c1ccc2c(c1)C(c1ccc(N3CCOCC3)cc1)=NNC(c1cccs1)=N2 | -0.0737 | -0.181 | -107.2 | 39.9 | 82.6*
O=C(NNc1cccc(Cl)n1)Nc1cccc(Cl)c1 | -0.0379 | 0.179 | 1.3 | 17.1 | 97.1*
O=C(CCC1CCCC1)N1CCN(C(=O)c2cccnc2)CC1 | 0.486 | x | -6.4 | -3.0 | -3.2
CC(C)Oc1cccc(C(=O)NC(=S)Nc2cccc(C(F)(F)F)c2)c1 | -0.00341 | 1.77 | 10.7 | 28.1 | -1.6
O=C(Cn1cc(C(F)(F)F)cc(Cl)c1=O)Nc1ccc(N2CCOCC2)cc1 | 0.33 | 0.786 | 0.1 | -23.0 | -6.6
COCCn1c(SCCCc2ccccc2)nc2c1c(=O)[nH]c(=O)n2C | x | -2.73 | -18.6 | 36.6 | -6.3
CCOc1ccc(CN2CCN(Cc3cnc(-c4ccccc4)s3)CC2CCO)cc1 (stereo not drawn) | x | 0.176 | -12.4 | -1.8 | 86.2*
O=C(NC1CCCCC1)C(c1cccs1)N(Cc1cccs1)C(=O)c1cccs1 (stereo not drawn) | -2.22 | 0.142 | 14.7 | 20.8 | 98.7*
Clc1ccccc1OCc1nnc(-c2ccccc2Br)o1 | x | -2.78 | -17.0 | 57.5 | 2.9
O=C(O)CC(NC(=O)C(c1ccccc1)c1ccccc1)c1ccco1 (stereo not drawn) | x | -1.24 | -5.8 | 18.7 | -6.7
COc1ccc(C2=Nn3c(nnc3-c3ccccn3)SC2)cc1 | 1.78 | -1.46 | -12.0 | 0.6 | -1.8
COCCNC(=O)c1cc(S(=O)(=O)N(C)c2ccccc2OC)ccc1C | x | 0.0955 | -20.7 | x | x
Cc1ccc(CN2C3=NCCCN3c3ccccc32)cc1 | x | x | 13.5 | 9.7 | 6.5
CCNC(=S)N(Cc1cc2c(C)ccc(C)c2[nH]c1=O)C1CCCC1 | -0.543 | -1.79 | -30.3 | -8.6 | 66.6*
CCC(=O)OCC(=O)Nc1ccc([N+](=O)[O-])cc1OC | x | 0.0648 | -20.1 | 3.4 | -3.1
SMILES | ROMK mod | Cl transport mod | m-calpain inh | WT yeast gro inh | Lmaj promast
O=[N+]([O-])c1ccc(Cl)cc1N1CCCCC1 | 0.183 | -0.204 | 20.3 | -10.9 | 0.8
CCS(=O)(=O)NCC(c1cccnc1)N1CCN(c2ccccc2OC)CC1 (stereo not drawn) | x | 1.22 | 31.2 | 6.9 | 23.5
CC(=O)Nc1ccc(N=Nc2ccccc2)cc1 | 0.0796 | -1.69 | 17.9 | -5.4 | -13.9
COc1ccc(C(C(=O)NC2CCCCC2)N(C(=O)Cc2c[nH]c3ccccc23)c2ccccc2C)cc1OC (stereo not drawn) | -0.819 | 0.61 | -35.5 | -18.9 | 94.8*
CCSc1nnc(NC(=O)COc2ccccc2)s1 | 1.06 | -0.13 | 22.3 | -0.2 | -5.9
CC(=O)Nc1c(C)cc(OCC(=O)O)cc1C | x | -0.248 | 3.4 | x | x
CC(C)OC(=O)N(C)c1ccc(C(O)(C(F)(F)F)C(F)(F)F)cc1 | 0.376 | x | -6.9 | 15.1 | 99.9*
O=[N+]([O-])c1ccc(OCC2CC(c3ccccc3)=NO2)cc1 (stereo not drawn) | -1.1 | -0.672 | 3.5 | x | x
CN(C(=O)COC(=O)c1cc([N+](=O)[O-])ccc1Sc1ccccc1)C1CCS(=O)(=O)C1 (stereo not drawn) | -0.345 | -2.5 | -21.1 | -15.1 | 100.4*
C=CCc1ccccc1OCCNCCCOC | 0.0186 | 0.649 | -3.6 | -6.4 | 83.4*
Cc1cccc(NC(=S)NC2CC3CCCC(C2)N3Cc2ccco2)c1 (stereo not drawn) | -0.252 | -0.00319 | 9.0 | -1.8 | 62.5*
COC(=O)C1c2ccccc2-c2ccccc21 | 0.0763 | -1.89 | 18.7 | 13.7 | -13.7
COc1cc(NC(=S)NC(C)(C)C)c(OC)cc1Cl | -0.216 | -0.193 | 23.6 | 18.6 | 67.1*
Cc1cc(NC(=O)c2cc(C(C)C)on2)nn1Cc1ccc(Cl)cc1 | x | -0.939 | 0.1 | 33.6 | 70.9*
CCOc1ccc(NC(=S)N(CCCN2CCCC2)Cc2cccn2Cc2ccc(Cl)cc2)cc1 | x | 0.722 | -7.2 | 70.7* | 100.0*
CCn1cc(S(=O)(=O)c2ccc(C)cc2)[nH]c1=O | 0.353 | -1.23 | -17.3 | -21.1 | -0.6
CCNc1nc(NCC)nc(SCCOc2ccc(C)cc2)n1 | 0.6 | -0.863 | 15.8 | 87.7* | 22.0
COc1ccccc1NC(=O)c1ccc([N+](=O)[O-])cc1[N+](=O)[O-] | -0.671 | 0.826 | -9.2 | 0.6 | 85.0*
Cc1ccc(-c2nc3ccccc3[nH]2)cc1NC(=O)c1sc2cc(Cl)ccc2c1Cl | x | 0.975 | -53.4 | -16.2 | 36.3
CC1CCCCN1C(=O)COc1ccc(F)cc1 (stereo not drawn) | -0.29 | -0.0151 | -8.5 | 3.1 | -9.3
FC(F)(F)c1cnc(NNC(=S)Nc2ccccc2Cl)c(Cl)c1 | x | 28.9* | 27.0 | 29.7 | -5.6
O=C(CSc1nnc(Cc2cccs2)n1C1CCCCC1)N1CCCc2ccccc21 | x | -0.605 | -10.0 | 5.9 | 95.0*
N/C(=N\N=C\c1ccc2c(c1)OCO2)SC1CC(=O)N(c2ccc(C(=O)O)cc2)C1=O (stereo not drawn) | -0.402 | 0.608 | -16.0 | -6.9 | -3.4
CCOc1ccc(/C=N/OCC(=O)Nc2cc(C)on2)cc1 | x | 1.43 | -19.9 | -13.6 | 59.7*
CC(C)c1csc(CN2CCN(Cc3ccc(F)c(F)c3)C(CCO)C2)n1 (stereo not drawn) | -1.54 | x | 30.0 | 3.9 | 69.7*
SMILES | ROMK mod | Cl transport mod | m-calpain inh | WT yeast gro inh | Lmaj promast
COCCCn1c(=O)cc(C)[nH]c1=S | x | x | 8.1 | x | x
Cc1ccc(C)c(S(=O)(=O)Nc2ccccc2C(=O)Nc2cc(C)on2)c1 | x | -3.5 | i | 10.4 | 35.1
Cc1noc(C)c1COc1cccc(C(=O)Nc2ccc(C#N)cc2)c1 | x | -0.149 | 9.7 | 26.4 | 82.8*
Cc1ccc(SC(C)C(=O)Nc2ccccc2-c2ccccc2)cc1 (stereo not drawn) | 0.511 | 0.366 | 12.8 | 78.3* | 15.6
CC(C)CC(=O)NC(c1ccccc1Cl)c1c(O)ccc2ccccc12 (stereo not drawn) | x | 0 | 7.8 | -14.2 | 100.3*
CC(CCc1ccccc1)NCC#N (stereo not drawn) | 0.09 | -0.0542 | -9.8 | x | x
CC(C)[C@H](NC(=O)c1ccc(C(C)(C)C)cc1)C(=O)Nc1nnc(C2CC2)s1 | x | -0.0142 | 41.1 | -5.3 | 83.5*
CC(C)N=c1c([N+](=O)[O-])nn(C)n1O | 0.161 | 0.924 | 16.6 | 1.0 | -0.1
CCCCC1CCC(C(=O)NCc2ccc3c(c2)OCO3)CC1 (stereo not drawn) | 0.692 | 0.679 | -6.7 | 1.1 | -7.2
